Reference: the supplement of paper PMC10849652
About 8,800 targets were measured; listed, in parts, are those with a hit and a random draw of the rest. About 0.5% of all pairs of compound and target were hits. Values without a mark were called inactive.

What was measured:
Test in all cases: log2 fold change, soluble protein after heating vs DMSO (PISA); higher = thermal stabilisation; K562 lysate, 10 uM; active = over 0.2 and 3.5 SD of the protein, either way, in both replicates (recomputed)
[1] = compound: NCC(=O)Nc1ccc(-n2nc(C(F)(F)F)cc2-c2ccc3c(ccc4ccccc43)c2)cc1
Outline: (§1)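 Quantification was by TMTpro 16plex LC-MS/MS with equalised channel sums, applied to the supernatant after 21,000xg for 90 min. Samples were crude K562 extract at 1 mg/mL protein in PBS pH 7.4 with 1 mM MgCl2, treated with 10 μM compound for 30 min, heated for 3 min across 48°C-58°C, pooled and brought to 0.5% NP-40 at 4°C. Values are log-two fold changes in thermal stability relative to solvent controls, from duplicates.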

vorinostat = compound: O=C(CCCCCCC(=O)Nc1ccccc1)NO [vorinostat]
Outline: as §1

silmitasertib = compound: O=C(O)c1ccc2c(c1)nc(Nc1cccc(Cl)c1)c1ccncc12 [silmitasertib]
Outline: as §1

[2] = compound: O=C1NC(=O)C(c2cnc3ccccn23)=C1c1cn2c3c(cc(F)cc13)CN(C(=O)N1CCCCC1)CC2
Outline: as §1

entospletinib = compound: c1cn2cc(-c3ccc4cn[nH]c4c3)nc(Nc3ccc(N4CCOCC4)cc3)c2n1 [entospletinib]
Outline: as §1

UniProt P35749, sequence (P35749 whole entry, looked up): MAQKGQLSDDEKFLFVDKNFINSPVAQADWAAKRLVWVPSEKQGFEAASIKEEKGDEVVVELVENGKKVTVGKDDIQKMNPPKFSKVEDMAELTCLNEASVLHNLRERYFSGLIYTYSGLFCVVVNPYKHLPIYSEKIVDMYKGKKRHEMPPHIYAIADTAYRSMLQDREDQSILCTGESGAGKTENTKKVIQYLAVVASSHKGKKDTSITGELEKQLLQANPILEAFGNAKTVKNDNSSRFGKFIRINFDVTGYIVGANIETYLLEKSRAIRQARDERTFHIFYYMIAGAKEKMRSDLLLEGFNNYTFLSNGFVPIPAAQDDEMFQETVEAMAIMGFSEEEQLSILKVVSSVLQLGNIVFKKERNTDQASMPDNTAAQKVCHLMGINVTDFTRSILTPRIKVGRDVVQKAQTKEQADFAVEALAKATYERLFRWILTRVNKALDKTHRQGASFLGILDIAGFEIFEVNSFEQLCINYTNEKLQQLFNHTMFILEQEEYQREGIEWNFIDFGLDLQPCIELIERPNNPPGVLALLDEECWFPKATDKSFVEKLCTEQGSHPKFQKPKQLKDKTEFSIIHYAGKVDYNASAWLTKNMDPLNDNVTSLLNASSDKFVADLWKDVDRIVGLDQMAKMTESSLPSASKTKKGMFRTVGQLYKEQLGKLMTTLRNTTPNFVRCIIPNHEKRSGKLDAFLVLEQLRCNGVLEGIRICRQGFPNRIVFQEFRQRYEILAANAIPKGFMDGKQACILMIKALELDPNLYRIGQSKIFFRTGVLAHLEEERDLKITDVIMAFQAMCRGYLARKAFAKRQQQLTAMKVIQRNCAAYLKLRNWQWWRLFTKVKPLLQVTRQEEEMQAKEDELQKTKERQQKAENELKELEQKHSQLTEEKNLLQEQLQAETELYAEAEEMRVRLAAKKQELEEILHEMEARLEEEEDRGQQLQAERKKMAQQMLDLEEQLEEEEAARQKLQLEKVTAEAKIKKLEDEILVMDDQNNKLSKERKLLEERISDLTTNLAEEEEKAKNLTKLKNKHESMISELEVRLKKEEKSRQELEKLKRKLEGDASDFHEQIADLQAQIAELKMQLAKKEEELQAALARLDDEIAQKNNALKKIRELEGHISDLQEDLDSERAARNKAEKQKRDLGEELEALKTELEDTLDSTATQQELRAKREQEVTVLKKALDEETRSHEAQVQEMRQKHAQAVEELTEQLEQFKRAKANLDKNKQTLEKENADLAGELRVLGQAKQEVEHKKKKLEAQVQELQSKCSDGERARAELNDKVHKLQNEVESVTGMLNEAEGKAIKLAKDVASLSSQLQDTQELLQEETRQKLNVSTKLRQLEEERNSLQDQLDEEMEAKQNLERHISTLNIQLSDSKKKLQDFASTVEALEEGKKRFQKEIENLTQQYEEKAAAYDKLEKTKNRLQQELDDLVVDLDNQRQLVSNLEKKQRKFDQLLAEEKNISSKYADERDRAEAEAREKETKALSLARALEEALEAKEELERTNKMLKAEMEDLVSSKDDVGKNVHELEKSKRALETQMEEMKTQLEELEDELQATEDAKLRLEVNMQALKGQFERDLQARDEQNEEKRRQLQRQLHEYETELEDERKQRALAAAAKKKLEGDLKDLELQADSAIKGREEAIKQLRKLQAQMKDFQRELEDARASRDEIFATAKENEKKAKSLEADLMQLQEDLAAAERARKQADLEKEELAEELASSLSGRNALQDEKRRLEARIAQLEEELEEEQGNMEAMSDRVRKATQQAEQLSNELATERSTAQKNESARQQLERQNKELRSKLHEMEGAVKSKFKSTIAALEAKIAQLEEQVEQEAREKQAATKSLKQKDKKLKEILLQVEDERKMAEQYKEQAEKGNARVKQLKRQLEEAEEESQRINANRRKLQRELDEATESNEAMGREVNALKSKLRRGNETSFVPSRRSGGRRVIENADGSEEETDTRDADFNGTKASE
UniProt Q86UW6, sequence (Q86UW6 whole entry, looked up): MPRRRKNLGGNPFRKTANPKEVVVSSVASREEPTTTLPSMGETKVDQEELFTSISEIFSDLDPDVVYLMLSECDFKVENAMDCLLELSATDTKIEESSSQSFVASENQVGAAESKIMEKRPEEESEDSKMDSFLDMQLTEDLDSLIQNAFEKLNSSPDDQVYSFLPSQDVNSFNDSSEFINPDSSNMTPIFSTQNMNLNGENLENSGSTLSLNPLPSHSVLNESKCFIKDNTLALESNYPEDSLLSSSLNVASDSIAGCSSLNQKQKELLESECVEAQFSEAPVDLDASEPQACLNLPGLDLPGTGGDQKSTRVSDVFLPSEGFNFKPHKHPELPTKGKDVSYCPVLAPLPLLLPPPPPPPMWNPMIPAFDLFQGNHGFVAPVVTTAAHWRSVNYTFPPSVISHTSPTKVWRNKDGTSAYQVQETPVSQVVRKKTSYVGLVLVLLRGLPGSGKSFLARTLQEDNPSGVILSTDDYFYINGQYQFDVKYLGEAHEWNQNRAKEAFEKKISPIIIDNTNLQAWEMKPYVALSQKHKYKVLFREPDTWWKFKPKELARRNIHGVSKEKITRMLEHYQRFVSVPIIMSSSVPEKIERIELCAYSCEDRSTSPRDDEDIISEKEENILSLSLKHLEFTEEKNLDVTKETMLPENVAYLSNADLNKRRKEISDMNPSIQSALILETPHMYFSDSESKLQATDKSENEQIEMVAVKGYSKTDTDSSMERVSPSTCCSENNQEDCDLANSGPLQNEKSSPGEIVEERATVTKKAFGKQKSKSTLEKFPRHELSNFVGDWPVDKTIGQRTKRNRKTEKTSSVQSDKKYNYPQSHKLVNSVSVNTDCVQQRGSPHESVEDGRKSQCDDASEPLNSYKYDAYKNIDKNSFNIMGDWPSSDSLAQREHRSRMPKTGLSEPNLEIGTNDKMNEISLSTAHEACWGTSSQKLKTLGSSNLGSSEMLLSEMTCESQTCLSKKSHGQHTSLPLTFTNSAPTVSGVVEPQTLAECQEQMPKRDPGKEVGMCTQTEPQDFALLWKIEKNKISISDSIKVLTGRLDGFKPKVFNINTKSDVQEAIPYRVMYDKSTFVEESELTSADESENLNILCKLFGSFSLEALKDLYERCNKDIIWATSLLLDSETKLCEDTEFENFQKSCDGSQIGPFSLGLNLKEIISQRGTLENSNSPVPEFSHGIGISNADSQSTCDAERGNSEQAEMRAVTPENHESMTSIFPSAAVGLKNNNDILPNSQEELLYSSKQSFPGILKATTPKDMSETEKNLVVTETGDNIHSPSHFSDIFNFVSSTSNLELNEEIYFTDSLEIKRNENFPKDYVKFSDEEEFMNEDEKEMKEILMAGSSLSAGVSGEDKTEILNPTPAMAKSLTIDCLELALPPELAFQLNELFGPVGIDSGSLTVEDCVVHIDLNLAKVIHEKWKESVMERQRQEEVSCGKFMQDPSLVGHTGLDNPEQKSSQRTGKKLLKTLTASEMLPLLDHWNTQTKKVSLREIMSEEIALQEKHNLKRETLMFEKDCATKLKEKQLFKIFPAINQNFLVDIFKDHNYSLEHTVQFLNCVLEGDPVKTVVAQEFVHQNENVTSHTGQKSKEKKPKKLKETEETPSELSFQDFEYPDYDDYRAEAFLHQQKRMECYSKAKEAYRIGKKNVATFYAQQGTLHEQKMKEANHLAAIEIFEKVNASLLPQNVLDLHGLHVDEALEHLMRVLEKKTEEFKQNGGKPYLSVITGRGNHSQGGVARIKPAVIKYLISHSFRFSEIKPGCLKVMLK
UniProt P03886, sequence (P03886 whole entry, looked up): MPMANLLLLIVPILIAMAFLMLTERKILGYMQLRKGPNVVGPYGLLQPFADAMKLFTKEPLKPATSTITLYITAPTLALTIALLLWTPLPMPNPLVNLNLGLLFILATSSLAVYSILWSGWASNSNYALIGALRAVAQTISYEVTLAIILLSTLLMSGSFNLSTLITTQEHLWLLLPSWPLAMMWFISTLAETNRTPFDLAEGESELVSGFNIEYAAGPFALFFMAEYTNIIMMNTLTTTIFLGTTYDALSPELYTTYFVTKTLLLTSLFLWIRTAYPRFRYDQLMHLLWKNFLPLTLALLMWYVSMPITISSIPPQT
UniProt Q9BPZ3, sequence (Q9BPZ3 whole entry, looked up): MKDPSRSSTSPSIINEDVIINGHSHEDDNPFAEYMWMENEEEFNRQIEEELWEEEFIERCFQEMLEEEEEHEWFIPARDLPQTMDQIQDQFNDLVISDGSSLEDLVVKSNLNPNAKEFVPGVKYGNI
UniProt Q9BV86, sequence (Q9BV86 whole entry, looked up): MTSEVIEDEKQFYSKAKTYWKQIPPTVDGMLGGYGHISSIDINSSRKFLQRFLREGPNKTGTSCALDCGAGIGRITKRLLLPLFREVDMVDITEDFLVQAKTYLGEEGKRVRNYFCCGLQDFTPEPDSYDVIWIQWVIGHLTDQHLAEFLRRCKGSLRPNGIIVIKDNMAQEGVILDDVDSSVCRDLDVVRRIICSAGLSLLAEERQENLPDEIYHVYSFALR
UniProt Q147X3, sequence (Q147X3 whole entry, looked up): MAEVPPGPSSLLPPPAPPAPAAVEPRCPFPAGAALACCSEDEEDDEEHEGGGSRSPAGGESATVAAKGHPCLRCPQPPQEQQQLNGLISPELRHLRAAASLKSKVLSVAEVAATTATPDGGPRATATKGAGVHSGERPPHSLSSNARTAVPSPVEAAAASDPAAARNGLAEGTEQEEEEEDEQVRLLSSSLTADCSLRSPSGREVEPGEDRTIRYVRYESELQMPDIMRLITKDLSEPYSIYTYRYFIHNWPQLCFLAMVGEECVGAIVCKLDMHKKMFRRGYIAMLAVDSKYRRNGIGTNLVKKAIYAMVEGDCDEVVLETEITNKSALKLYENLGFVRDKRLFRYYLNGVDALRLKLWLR
UniProt Q9BRA0, sequence (Q9BRA0 whole entry, looked up): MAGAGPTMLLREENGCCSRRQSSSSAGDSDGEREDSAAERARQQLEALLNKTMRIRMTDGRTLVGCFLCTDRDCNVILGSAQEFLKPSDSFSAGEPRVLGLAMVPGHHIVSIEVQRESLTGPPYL
UniProt Q99417, sequence (Q99417 whole entry, looked up): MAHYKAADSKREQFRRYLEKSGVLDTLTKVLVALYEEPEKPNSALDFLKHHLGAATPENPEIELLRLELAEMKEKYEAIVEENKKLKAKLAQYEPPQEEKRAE

| Target | log2 fold change [1] | log2 fold change (vorinostat) | log2 fold change (silmitasertib) | log2 fold change [2] | log2 fold change (entospletinib) |
| --- | --- | --- | --- | --- | --- |
| NCAPH (UniProt Q15003) | -0.031 | -0.33 (active) | 0.009 | -0.01 | -0.004 |
| PAN2 isoform 2 (UniProt Q504Q3) | 0.11 | -0.097 | 0.038 | -0.056 | 0.038 |
| MT-CYB (UniProt P00156) | -0.064 | 0.158 | 0.031 | 0.118 | 0.174 |
| NAA38 isoform 2 (UniProt Q9BRA0) | -0.015 | -0.088 | 0.009 | 0.04 | -0.035 |
| NSUN7 (UniProt Q8NE18) | 0.241 | -0.003 | 0.005 | -0.108 | -0.042 |
| NAA30 (UniProt Q147X3) | -0.019 | -0.235 (active) | 0.047 | 0.009 | -0.003 |
| OSBPL6 isoform 5 (UniProt Q9BZF3) | -0.082 | -0.195 | 0.25 | -0.026 | 0.113 |
| NFATC1 (UniProt O95644) | 0.014 | -0.364 (active) | 0.07 | 0.033 | -0.047 |
| NUP210 (UniProt Q8TEM1) | -0.006 | 0.276 (active) | 0.022 | -0.013 | -0.038 |
| NFIC (UniProt P08651) | 0.063 | -0.083 | -0.026 | -0.032 | -0.025 |
| NTMT1 (UniProt Q9BV86) | 0.008 | -0.366 (active) | 0.026 | 0.01 | 0.049 |
| MTHFD1, A0A384N5Y3 | 0.036 | -0.243 (active) | 0.056 | 0.028 | 0.026 |
| MTOR (UniProt P42345) | -0.035 | -0.305 (active) | 0.146 | -0.013 | -0.024 |
| PAXBP1 (UniProt Q9Y5B6) | 0.02 | -0.146 | -0.019 | -0.02 | -0.043 |
| NOSIP (UniProt Q9Y314) | -0.015 | -0.809 (active) | -0.047 | 0.002 | 0.013 |
| MYCBP2 (UniProt O75592) | 0.031 | -0.223 (active) | -0.002 | 0.007 | -0.002 |
| NPLOC4 isoform 2 (UniProt Q8TAT6) | 0 | 0.028 | -0.016 | 0.018 | 0.031 |
| NEK7 (UniProt Q8TDX7) | -0.037 | -0.338 (active) | 0.105 | 0.003 | 0.012 |
| MYBL2 (UniProt P10244) | -0.03 | -0.333 (active) | 0.003 | 0.008 | 0.025 |
| MYOM1 (UniProt P52179) | 0.062 | 0.055 | 0.014 | 0.292 | 0.028 |
| NCOR2 (UniProt C9J0Q5) | 0.093 | -0.27 (active) | -0.016 | 0.011 | -0.074 |
| PAIP2 (UniProt Q9BPZ3) | 0.033 | 0.054 | -0.052 | -0.025 | -0.027 |
| NCK1 (UniProt P16333) | 0.048 | -0.281 (active) | 0.01 | -0.014 | 0.019 |
| MRPS18A isoform 2 (UniProt Q9NVS2) | 0.008 | 0.021 | 0.048 | 0.019 | -0.052 |
| NUP133 (UniProt Q8WUM0) | 0.045 | -0.195 | 0.052 | 0.011 | -0.033 |
| NDUFS1 isoform 2 (UniProt P28331) | -0.006 | 0.118 | 0.032 | -0.052 | -0.014 |
| NCAPD2 (UniProt Q15021) | -0.01 | -0.332 (active) | 0.01 | -0.005 | -0.001 |

| Target | log2 fold change [1] | log2 fold change (vorinostat) | log2 fold change (silmitasertib) | log2 fold change [2] | log2 fold change (entospletinib) |
| --- | --- | --- | --- | --- | --- |
| MYH11 isoform 2 (UniProt P35749) | 0.014 | 0.042 | 0.02 | -0.005 | 0.013 |
| MRPL51 (UniProt Q4U2R6) | -0.03 | -0.067 | -0.054 | 0.121 | 0.003 |
| NOSTRIN (UniProt Q8IVI9) | -0.083 | -0.27 (active) | 0.028 | 0.019 | 0.018 |
| OSBPL3 isoform 2 (UniProt Q9H4L5) | -0.087 | -0.36 (active) | 0.402 (active) | 0.062 | 0.052 |
| NLRP2 (UniProt Q9NX02) | -0.031 | -0.528 (active) | 0.062 | -0.015 | 0.011 |
| NELFCD (UniProt Q8IXH7) | 0.023 | -0.322 (active) | 0.049 | -0.005 | 0.032 |
| NEBL isoform 2 (UniProt O76041) | -0.019 | 0.146 | -0.019 | -0.016 | -0.01 |
| MSH3 (UniProt P20585) | 0.044 | -0.316 (active) | 0.055 | -0.017 | 0.025 |
| PANK4 (UniProt Q9NVE7) | 0.012 | -0.423 (active) | -0.03 | 0.055 | 0.035 |
| OGT (UniProt O15294) | 0.002 | -0.42 (active) | 0.035 | 0.045 | 0.021 |
| NADK2 (UniProt Q4G0N4) | -0.002 | -0.106 | 0.044 | 0.003 | -0.001 |
| OSBP2 (UniProt Q969R2) | 0.025 | 0.055 | -0.147 | 0.023 | -0.102 |
| N4BP2 (UniProt Q86UW6) | -0.075 | -0.369 (active) | -0.004 | -0.001 | -0.029 |
| NT5DC2 isoform 2 (UniProt Q9H857) | 0.013 | -0.272 (active) | -0.019 | 0 | -0.013 |
| MT-ND1 (UniProt P03886) | 0.002 | 0.072 | 0.033 | 0.015 | 0.121 |
| NCOR1 (UniProt O75376) | 0.021 | -0.239 (active) | -0.035 | 0.014 | -0.01 |
| MTA1 (UniProt Q13330) | -0.005 | -0.212 (active) | -0.037 | 0.016 | -0.036 |
| MYCBP (UniProt Q99417) | 0.006 | 0.113 | -0.015 | -0.025 | -0.075 |
| NIPSNAP3A (UniProt Q9UFN0) | 0.03 | 0.136 | -0.061 | 0.017 | -0.021 |
| NUP160 (UniProt Q12769) | -0.036 | -0.291 (active) | 0.082 | 0.022 | 0.009 |
| MTFP1 (UniProt Q9UDX5) | -0.04 | 0.102 | -0.007 | 0.02 | -0.009 |
| NEK9 (UniProt Q8TD19) | -0.03 | -0.45 (active) | 0.052 | -0.013 | 0.013 |
| NUDT6 (UniProt P53370) | 0.128 | 0.038 | -0.096 | 0.02 | -0.225 |
| PBK (UniProt Q96KB5) | -0.029 | -0.269 (active) | 0.013 | -0.021 | 0.035 |
| NARS2 (UniProt Q96I59) | 0.063 | -0.344 (active) | 0.05 | -0.029 | -0.079 |
| NMT1 (UniProt P30419) | -0.35 (active) | 0.028 | -0.03 | -0.036 | 0.034 |
